Among all 69,000 compounds or so, about 8,600 (12%) showed an effect of 50% or more. The entries come from a sample that favours strong results as a whole.

The subject of the experiment is Plasmodium berghei. Nature of the experiment: Screen against P. berghei liver stage (PbLuc), transformed with Luciferase, at 10uM. The class given is functional, HepG2. The following applies: tested at 10 uM.
Consider `CCCNC(=O)NC(=O)CN1C=Nc2ccccc2S1(=O)=O`, for which the INHIBITION is on record as -3.7%.

Turning to `COc1cc(C2(C(=O)NC3CCC4(CC3)OCCO4)CC2)ccc1C`, the INHIBITION was 10.3%.

For `CC(C)S(=O)(=O)CC(=O)N(Cc1ccsc1)c1ccccc1`, the INHIBITION was found to be 54.4%.

Consider `c1ncn(CC2CN(CCCOc3ccc4c(c3)OCO4)CCO2)n1` (stereo not drawn), for which the INHIBITION is on record as 36.1%.

Take `COCCN1CCCC(c2cncc(Oc3ccccc3OC)n2)C1` (stereo not drawn): the INHIBITION worked out at -5.71%.

As to `Cc1ccc(N2CCCC3(COCCN(c4ccccn4)C3)C2)nn1` (stereo not drawn), the INHIBITION is listed as 17.2%.

As for `Cc1noc(NC(=O)CCNC(=O)c2ccc(Br)cc2)n1`, the INHIBITION is on record as 14.1%.

With `CCNc1ncc(C(=O)NC2CCc3ccccc3C2)cn1` (stereo not drawn), the INHIBITION is given as 80.9%.

In the case of `CCc1nnc2n1CC(CNc1cnc3ccccc3n1)CC2` (stereo not drawn), the INHIBITION came to 27.6%.

On to `Cc1ccc2ncn(C(C)Cn3cccn3)c(=O)c2c1` (stereo not drawn), for which the INHIBITION is 3.82%.

Regarding `CN(CCCc1cnn(C)c1)Cc1cc2n(n1)CCNC2`, the INHIBITION is 52.6%.

Consider `Cn1cncc1CN1CC[C@](C)(O)[C@@H](Oc2cccc(F)c2)C1`, for which the INHIBITION is reported as 21.9%.

With `Cc1csc(N2CCN(CC(=O)Nc3nncs3)CC2C)n1` (stereo not drawn), the INHIBITION is reported as 40.9%.

For the compound `c1coc(CN2CCCC3(COCCN(Cc4c[nH]nn4)C3)C2)c1` (stereo not drawn), the INHIBITION came to 4.92%.

`CCS(=O)(=O)N1CCc2ccc(NC(=O)NC(C)(C)C)cc21`: the INHIBITION is given as 46.1%.

As for `CSc1ccccc1C(=O)N1C[C@@H]2CC[C@H]1CN(C(=O)C1CCC1)C2`, the INHIBITION amounted to 9.41%.

Consider `CN1CC(c2ccccc2)CC2(CCN(C(=O)c3ccccc3)CC2)C1` (stereo not drawn), for which the INHIBITION is on record as 49.4%.

On to `O=c1ccc(-c2cccs2)nn1CN1CCN(C2CCS(=O)(=O)C2)CC1` (stereo not drawn), for which the INHIBITION is -4.52%.

With `Cc1ccc(-n2cc(C(=O)N3CCn4c(C)nnc4C3)nn2)cc1`, the INHIBITION is 15.9%.

Turning to `Cc1cc(CN2CCOC(CN(C)C)C2)no1` (stereo not drawn), the INHIBITION came to 53.8%.

As for `c1cc(CN2CCC(n3cc(CN4CCCC4)nn3)CC2)cs1`, the INHIBITION turned out to be 42.1%.

Take `Cc1cc(C(=O)NC(C)Cc2ccc(N(C)C)cc2)n(C)n1` (stereo not drawn): the INHIBITION was 44.7%.

With `Cn1cc2ncn(CCC3CCN(Cc4ccccc4)C3)c(=O)c2n1` (stereo not drawn), the INHIBITION amounted to 42.1%.

With `Cn1ccnc1-c1ccc(NCC2COc3ccccc3O2)nn1` (stereo not drawn), the INHIBITION was found to be -9.17%.

In the case of `Cc1ccc(C(C(=O)NCc2cc(C)[nH]n2)N(C)C)cc1` (stereo not drawn), the INHIBITION is 31.4%.

For the compound `Cc1nc(C(=O)N(CC2CCCO2)c2ccncc2)cs1` (stereo not drawn), the INHIBITION is recorded as 45.5%.

With `CCc1nnsc1C(=O)N1CCCN(Cc2ccc(C)cc2)CC1`, the INHIBITION is given as 29.4%.

On to `COCCN(Cc1ccc(C)cc1)Cc1c[nH]cn1`, for which the INHIBITION was 63.8%.

For `CC(C)CSCCN1CCN(S(C)(=O)=O)CC1`, the INHIBITION is given as 45.3%.

For the compound `CCOC(=O)N1[C@@H](c2ccco2)[C@@H](C(=O)NC)C[C@]12CCCCNC2=O`, the INHIBITION is 42.7%.

`Cc1ccc(-c2cc(C(=O)O)sn2)cc1`: the INHIBITION was found to be -21.9%.

In the case of `CNc1cc(C(=O)N2CCOC(C(=O)NC3CCCC3)C2)ccn1` (stereo not drawn), the INHIBITION was -23.4%.

Turning to `O=C(NCCO)c1coc(Cn2cnc3ccccc32)n1`, the INHIBITION was determined as 52%.

Consider `Cc1cc(C(=O)N(C)C(C)CC(C)C)on1` (stereo not drawn), for which the INHIBITION is 20.9%.

Turning to `CC(=O)N1CCN(C(C)C)CC(COc2ccccc2)C1` (stereo not drawn), the INHIBITION is -6.92%.

On to `CCN1CCC2(CC1)CN(CCO)c1ccccc12`, for which the INHIBITION is recorded as -7.94%.

As to `CCOCCOC(C)C(=O)Nc1ccnn1-c1ccccc1C` (stereo not drawn), the INHIBITION amounted to 39.7%.

`O=C(CN1CCCC1=O)N1CCC(O)(Cn2ccc3ccncc32)CC1`: the INHIBITION turned out to be 7.52%.

With `O=C1OCCN1CC(=O)N1C[C@@H]2CC[C@H]1CN(C(=O)c1ccccn1)C2`, the INHIBITION is 44.8%.

As to `CC[C@@H]1N(CC2CC2)CCC[C@]12CCC(=O)N2`, the INHIBITION came to 65.9%.

In the case of `CCc1noc(CCC(=O)N[C@@H]2CC[C@@H](n3ccnc3C)[C@@H]2O)n1`, the INHIBITION was found to be 56.8%.

For the compound `OC(COc1ccccc1Br)COC1CCOCC1` (stereo not drawn), the INHIBITION is recorded as -42.8%.

In the case of `CCOC(=O)c1n[nH]cc1-c1cncn1CCCn1nc(C)cc1C`, the INHIBITION is 15.9%.

Consider `Cc1noc(CCCC(=O)NC(C)c2ccccn2)n1` (stereo not drawn), for which the INHIBITION was 13.9%.

Turning to `OC(CNC1CCOCC1)c1cccc(OCc2ccccc2)c1` (stereo not drawn), the INHIBITION worked out at 46.1%.

Turning to `Cn1cc(CN2CCC(F)(F)C3(CCN(c4ccccn4)C3)C2)cn1` (stereo not drawn), the INHIBITION is 0.618%.

`O=C(c1ccsc1)N1CCc2c(COCC3CC3)cncc2C1`: the INHIBITION came out at 39.8%.

As to `COCCCN1CCCN(C(C)c2nc(C3CC3)no2)CC1` (stereo not drawn), the INHIBITION was determined as 54.9%.

In the case of `CCN(CC)C(=O)CNS(=O)(=O)c1cc(Br)ccc1F`, the INHIBITION was 23%.

In the case of `CC(C)c1nnc2n1CCN(C(=O)Cc1csc(C(C)(C)C)n1)C2`, the INHIBITION is given as 1.35%.

As for `CCC1CCCCN1CCNC(=O)N1CCN(Cc2ccon2)CC1` (stereo not drawn), the INHIBITION amounted to 50.8%.

On to `Cc1noc(CN2CCOC(CN(C)C)C2)n1` (stereo not drawn), for which the INHIBITION is 31.9%.

Turning to `CC(=O)N1CCc2nnc(C3CCCN3CC3CCCCC3)n2CC1` (stereo not drawn), the INHIBITION was found to be -5.71%.

(Values after ChEMBL document CHEMBL4513216, “Probing the Open Global Health Chemical Diversity Library for Multistage-Active Starting Points for Next-Generation Antimalarials” (ACS Infect Dis, 2020).)
